# Data taken from PubChem BioAssay (NCATS).
# Several values for one entry are separate records, joined by “and”; a condition that tells them apart may be missing. Equal values may be shown once. Inconclusive results are not listed. A call without a number means that no potency is given here. Some compounds were tested as several samples or in several runs, with calls that do not always agree. Activity calls are given as the source filed them. Unless noted, calls follow the shape of the dose curve; as a rule, active = well fitted curve in the direction sought with a large enough effect; inconclusive = small, poorly fitted or top-dose-only effect, or another doubt; inactive = no such curve, though single readings can be large; an effect the other way counts as inactive or inconclusive.
# Legend:
# [1] = biological target: Calcium and integrin-binding protein 1 (Homo sapiens) (UniProt Q99828); experiment: Primary qHTS for Identification of Calcium Integrin Binding Protein 1 (CIB1) Competitor (AID 1508620);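 also: GST tagged CIB1 binding a fluorescein labelled alphaIIb integrin peptide tracer; top concentration of the series differs between compounds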
# Method in brief: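 CIB1-GST (1 uM final) and compound incubated 15 min at room temperature before adding FITC-alphaIIb peptide tracer (100 nM final). Competition for binding read by fluorescence polarization (ex 480, em 540) after another 15 min at room temperature.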
# [2] = Primary qHTS for inhibitors of nuclear receptor binding SET domain protein 2 (NSD2) in an isogenic RCH-ACV NSD2 p.E1099K mutant (9B) (AID 1645876); also: nearly all actives have a fitted effect of over 70% in size; also: potency is read from the fitted curve at half-maximal effect
# [3] = Primary qHTS for inhibitors of nuclear receptor binding SET domain protein 2 (NSD2) in an RCH-ACV wild type WT cells (2C) (AID 1645877); also: nearly all actives have a fitted effect of over 70% in size; also: potency is read from the fitted curve at half-maximal effect
# [4] = biological target: Cytochrome P450 2D6 (Homo sapiens) (UniProt P10635); experiment: Cytochrome P450 family 2 subfamily D member 6 (CYP2D6) small molecule antagonists: luciferase biochemical (cell-free) qHTS assay (AID 1645840; active = well fitted curve in the direction sought with a large enough effect in the repeat runs; an effect the other way counts as inactive or inconclusive; also: nearly all actives have a fitted effect of over 55% in size; also: potency is read from the fitted curve at half-maximal effect)
# Method in brief: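 P450-Glo luminescent screen: recombinant CYP2D6 enzyme–proluciferin substrate mix preincubated with compound 10 min at room temperature, then NADPH regeneration added for 1 h at room temperature. Detection reagent added for 20 min; luciferin light read as relative luminescence units.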
# [5] = biological target: Cytochrome P450 2C9 (Homo sapiens) (UniProt P11712); experiment: Cytochrome P450 family 2 subfamily C member 9 (CYP2C9) small molecule antagonists: luciferase biochemical (cell-free) qHTS assay (AID 1645842; active = well fitted curve in the direction sought with a large enough effect in the repeat runs; an effect the other way counts as inactive or inconclusive; also: nearly all actives have a fitted effect of over 55% in size; also: potency is read from the fitted curve at half-maximal effect)
# Method in brief: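 Luminescence, after 20 min with luciferin detection reagent, reflected CYP2C9 turnover during a 1 h NADPH-driven reaction at 37C. Enzyme-substrate mix contained 0.4% bovine serum albumin and was preincubated with compound 10 min at room temperature.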
# [6] = Primary qHTS for small molecule stabilizers of the endoplasmic reticulum resident proteome: Secreted ER Calcium Modulated Protein (SERCaMP) assay (AID 1508630)
# Method in brief: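 GLuc-SERCaMP-expressing SH-SY5Y cells, pretreated 16 h with compound, are challenged with thapsigargin to empty ER calcium stores; after 4 h, coelenterazine is added directly to the medium and luminescence is imaged.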
# [7] = biological target: Rap guanine nucleotide exchange factor 3 (Homo sapiens) (UniProt O95398); experiment: Confirmatory qHTS for antagonist of cAMP-regulated guanine nucleotide exchange factor 3 (EPAC1) (AID 1645880); also: nearly all actives have a fitted effect of over 55% in size
# Method in brief: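 Nucleotide exchange uses 100 nM EPAC1, 250 nM RAP1B-BODIPY-GDP and 50 uM GDP, with compounds in a concentration-titration series. After 5 min at room temperature, fluorescence (480 nm ex/540 nm em) is read every 5 min for 30 min. Data are normalized to control ATA and DMSO.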
# [8] = biological target: Rap guanine nucleotide exchange factor 3 (Homo sapiens) (UniProt O95398); experiment: Confirmatory qHTS for agonist of cAMP-regulated guanine nucleotide exchange factor 3 (EPAC1) (AID 1645881);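 also: EPAC1 catalysed release of BODIPY-GDP from Rap1B seen as fluorescence loss; nearly all actives have a fitted effect of over 75% in size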
# [9] = Counterscreen qHTS for small molecule stabilizers of the endoplasmic reticulum resident proteome: GLuc-NoTag assay (AID 1508627);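 also: SH-SY5Y cells given compound then 100 nM thapsigargin to empty ER calcium; series mostly up to about 76 µM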
# Method in brief: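 Luminescence of Gaussia luciferase secreted into the medium (coelenterazine, 0.07x final, unlysed cells) was the read-out. Human SH-SY5Y neuroblastoma cells constitutively secreting untagged GLuc received compound for 19 h, then 100 nM thapsigargin for 4 h.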
# [10] = biological target: N-terminal Xaa-Pro-Lys N-methyltransferase 1 (Homo sapiens) (UniProt Q9BV86); experiment: Confirmatory qHTS for Inhibitors of N-terminal methyltransferase 1 (NTMT1): MTaseGlo Assay (AID 1645874); also: potency is read from the fitted curve at half-maximal effect; nearly all actives have a fitted effect of over 65% in size
# Method in brief: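 NTMT1 (125 nM) preincubated 15 min with compound and 100 uM SAM, then 1 uM SPKRIA peptide added for 30 min at room temperature. SAH detected by MTase-Glo luminescence; normalized to no-enzyme and DMSO controls, fitted to 4-parameter Hill.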
# Sequence of Cytochrome P450 2C9 (Homo sapiens) (P11712 whole entry, looked up): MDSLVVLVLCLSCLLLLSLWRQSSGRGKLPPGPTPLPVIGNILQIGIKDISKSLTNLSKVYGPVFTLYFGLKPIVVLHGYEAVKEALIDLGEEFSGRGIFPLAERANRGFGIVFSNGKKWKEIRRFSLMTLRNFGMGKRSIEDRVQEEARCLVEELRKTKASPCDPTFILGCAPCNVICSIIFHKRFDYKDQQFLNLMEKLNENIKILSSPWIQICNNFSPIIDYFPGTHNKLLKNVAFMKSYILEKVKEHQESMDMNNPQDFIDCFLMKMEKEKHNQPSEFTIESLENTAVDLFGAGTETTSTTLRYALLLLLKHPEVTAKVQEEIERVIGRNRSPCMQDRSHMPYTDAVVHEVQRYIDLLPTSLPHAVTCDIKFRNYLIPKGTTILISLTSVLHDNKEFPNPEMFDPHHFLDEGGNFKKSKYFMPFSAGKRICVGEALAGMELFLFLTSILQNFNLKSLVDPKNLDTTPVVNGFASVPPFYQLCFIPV
# Sequence of Cytochrome P450 2D6 (Homo sapiens) (P10635 whole entry, looked up): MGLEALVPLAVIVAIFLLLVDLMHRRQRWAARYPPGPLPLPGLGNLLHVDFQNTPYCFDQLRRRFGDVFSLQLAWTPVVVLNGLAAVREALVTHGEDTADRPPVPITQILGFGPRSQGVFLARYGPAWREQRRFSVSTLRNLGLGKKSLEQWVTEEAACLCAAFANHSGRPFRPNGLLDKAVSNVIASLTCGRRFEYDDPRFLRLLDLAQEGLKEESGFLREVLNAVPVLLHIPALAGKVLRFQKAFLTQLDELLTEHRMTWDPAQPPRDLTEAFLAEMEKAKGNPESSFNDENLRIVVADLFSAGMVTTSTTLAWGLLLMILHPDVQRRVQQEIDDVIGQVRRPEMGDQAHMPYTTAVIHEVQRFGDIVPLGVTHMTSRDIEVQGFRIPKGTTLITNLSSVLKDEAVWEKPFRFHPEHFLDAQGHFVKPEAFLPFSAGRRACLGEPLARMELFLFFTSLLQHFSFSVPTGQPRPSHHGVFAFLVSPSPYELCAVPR
# Sequence of Calcium and integrin-binding protein 1 (Homo sapiens) (Q99828 whole entry, looked up): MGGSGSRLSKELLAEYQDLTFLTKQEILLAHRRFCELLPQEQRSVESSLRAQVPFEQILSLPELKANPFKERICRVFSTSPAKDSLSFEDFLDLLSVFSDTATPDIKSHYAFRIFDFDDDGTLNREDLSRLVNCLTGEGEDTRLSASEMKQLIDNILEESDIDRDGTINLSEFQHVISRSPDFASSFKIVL
# Sequence of Rap guanine nucleotide exchange factor 3 (Homo sapiens) (O95398 whole entry, looked up): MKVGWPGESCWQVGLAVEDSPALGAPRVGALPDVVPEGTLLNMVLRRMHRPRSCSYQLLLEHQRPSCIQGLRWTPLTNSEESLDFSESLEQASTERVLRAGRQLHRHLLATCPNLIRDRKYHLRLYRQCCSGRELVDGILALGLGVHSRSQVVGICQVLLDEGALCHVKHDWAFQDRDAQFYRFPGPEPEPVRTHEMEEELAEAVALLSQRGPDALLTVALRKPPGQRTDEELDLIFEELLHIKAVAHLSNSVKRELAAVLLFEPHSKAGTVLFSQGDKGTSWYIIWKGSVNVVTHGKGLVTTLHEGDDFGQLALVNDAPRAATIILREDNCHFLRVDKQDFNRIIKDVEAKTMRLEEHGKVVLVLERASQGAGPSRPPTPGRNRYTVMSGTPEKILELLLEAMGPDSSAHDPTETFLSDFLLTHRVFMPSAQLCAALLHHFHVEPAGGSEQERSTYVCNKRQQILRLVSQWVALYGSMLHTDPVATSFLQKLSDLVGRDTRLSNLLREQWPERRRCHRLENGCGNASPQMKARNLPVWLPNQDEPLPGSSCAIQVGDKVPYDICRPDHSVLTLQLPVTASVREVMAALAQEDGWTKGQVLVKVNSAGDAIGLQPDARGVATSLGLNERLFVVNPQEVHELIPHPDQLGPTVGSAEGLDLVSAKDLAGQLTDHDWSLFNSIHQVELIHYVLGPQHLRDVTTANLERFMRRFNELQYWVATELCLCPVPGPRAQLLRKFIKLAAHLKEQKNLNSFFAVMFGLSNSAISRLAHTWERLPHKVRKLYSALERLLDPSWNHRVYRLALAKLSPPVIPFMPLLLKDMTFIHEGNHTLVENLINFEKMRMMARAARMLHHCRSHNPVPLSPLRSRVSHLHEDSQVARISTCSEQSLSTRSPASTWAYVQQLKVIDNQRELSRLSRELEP
# Sequence of N-terminal Xaa-Pro-Lys N-methyltransferase 1 (Homo sapiens) (Q9BV86 whole entry, looked up): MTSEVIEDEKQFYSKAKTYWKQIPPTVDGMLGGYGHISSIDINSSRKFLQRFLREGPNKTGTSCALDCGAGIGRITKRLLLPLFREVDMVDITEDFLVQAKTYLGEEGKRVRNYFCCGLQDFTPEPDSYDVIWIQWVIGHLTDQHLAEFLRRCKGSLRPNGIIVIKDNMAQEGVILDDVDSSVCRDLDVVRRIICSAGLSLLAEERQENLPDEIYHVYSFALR
smiles,measurement,setting,value
NC(CO)(CO)CCc1ccc(Sc2cccc(OCc3ccccc3)c2)cc1Cl,Potency,[1],inactive
same,Potency,[2],7.42 µM (active)
same,Potency,[3],7.42 µM (active)
NC(=O)c1cccc(-c2cc(Nc3ccc(OC(F)(F)F)cc3)ncn2)c1,Potency,[1],inactive
same,Potency,[4],26.8 µM (active)
same,Potency,[5],15.1 µM (active)
same,Potency,[2],20.5 µM (active) and 14.8 µM (active)
same,Potency,[3],23 µM (active) and 13.2 µM (active)
CN[C@@H](C)C(=O)N[C@H]1CN(C(=O)CC(C)C)CC[C@H]2CC[C@@H](C(=O)NC(c3ccccc3)c3ccccc3)N2C1=O,Potency,[1],inactive
same,Potency,[4],inactive
same,Potency,[5],inactive
same,Potency,[2],inactive
same,Potency,[3],inactive
c1ccc2c(Cc3c[nH]c4ccccc34)c[nH]c2c1,Potency,[1],inactive
same,Potency,[6],inactive
same,outcome,[7],inactive
same,outcome,[8],inactive
CN1CCN(CCOc2cc(OC3CCOCC3)c3c(Nc4c(Cl)ccc5c4OCO5)ncnc3c2)CC1,Potency,[1],inactive
same,Potency,[2],3.25 µM (active) and 2.63 µM (active)
same,Potency,[3],5.15 µM (active) and 2.95 µM (active)
COc1cc2nc(-c3ccc(N4CCN(C)CC4)cc3)nc(NCCN3CCOCC3)c2cc1OC,Potency,[1],inactive
same,Potency,[2],1.86 µM (active)
COc1cc2ncnc(Nc3ccc(F)c(Cl)c3)c2cc1OCCCN1CCOCC1,Potency,[9],inactive
same,Potency,[6],inactive
same,Potency,[4],4.9 µM (active)
same,Potency,[5],inactive
same,Potency,[10],7.58 µM (active)
same,Potency,[2],23.7 µM (active) and 20.6 µM (active) and inactive
same,Potency,[3],10.6 µM (active) and 11.5 µM (active)
CCNc1cc(NC2CCC(O)CC2)nc(Nc2ccc3c(ccn3Cc3ccccc3)c2)n1 (centres undefined),Potency,[1],inactive
same,Potency,[3],3.32 µM (active)
O=c1cc(CN2CCOCC2)occ1OCCCCCSc1ccnc2cc(C(F)(F)F)ccc12,Potency,[1],inactive
same,Potency,[2],18.6 µM (active) and 9.16 µM (active)
same,Potency,[3],16.6 µM (active) and 18.3 µM (active)
Cc1cnc(C(=O)O)c[n+]1[O-],Potency,[1],inactive
same,Potency,[5],inactive
same,Potency,[2],inactive
same,Potency,[3],inactive
O=C(NCc1ccccc1)c1csc(Nc2ccncn2)n1,Potency,[1],inactive
same,Potency,[2],11.8 µM (active)
same,Potency,[3],9.34 µM (active) and 16.3 µM (active)
CN(C)C1CCN(C(=O)c2ccc(NC(=O)Nc3nc(N4CCOCC4)nc(N4CCOCC4)n3)cc2)CC1,Potency,[1],inactive
same,Potency,[2],25.2 nM (active) and 37.2 nM (active)
Oc1ccc(C2CCN(c3ccnc4ccccc34)CC2)cc1O,Potency,[1],inactive
same,Potency,[2],13.2 µM (active)
same,Potency,[3],11.8 µM (active)
COc1cccc([C@@H](C)NCCCc2ccccc2Cl)c1,Potency,[1],inactive
same,Potency,[2],18.6 µM (active)
same,Potency,[3],18.6 µM (active)
O=C(N[C@@H](c1ccccc1)[C@@H]1CCCCN1)c1cccc(C(F)(F)F)c1Cl,Potency,[1],inactive
same,Potency,[2],18.6 µM (active)
same,Potency,[3],16.6 µM (active)
O=C(Nc1ccccc1-c1cn2c(CN3CCNCC3)csc2n1)c1cnc2ccccc2n1,Potency,[1],inactive
same,Potency,[10],33.9 µM (active)
same,Potency,[2],20.5 µM (active) and 7.42 µM (active)
same,Potency,[3],4.09 µM (active) and 6.61 µM (active)
c1ccc2c(-c3cnn4cc(-c5ccc(N6CCNCC6)cc5)cnc34)ccnc2c1,Potency,[1],inactive
same,Potency,[4],inactive
same,Potency,[5],inactive
same,Potency,[2],2.63 µM (active)
same,Potency,[3],2.09 µM (active)
CN(C[C@@H]1COCCO1)S(=O)(=O)Nc1ccc2ccc3ncc(-c4cnn(C)c4)cc3c(=O)c2c1,Potency,[1],inactive
same,Potency,[5],0.477 µM (active)
same,Potency,[2],5.15 µM (active)
same,Potency,[3],6.49 µM (active)
COCCOc1nc(-c2ccc(Cl)c(Cl)c2)n(-c2ccc(NC(=O)CCl)cc2)n1,Potency,[1],inactive
same,Potency,[5],4.77 µM (active)
same,Potency,[2],1.48 µM (active)
same,Potency,[3],1.32 µM (active)
COc1ccc(C2Sc3ccccc3N(CCN(C)C)C(=O)C2OC(C)=O)cc1 (centres undefined),Potency,[1],inactive
same,Potency,[2],inactive
same,Potency,[3],inactive
COc1ccc(-c2coc3cc(O)cc(O)c3c2=O)cc1,Potency,[1],inactive
same,Potency,[2],18.6 µM (active)
Cc1ccc(F)c(NC(=O)Nc2ccc(-c3cccc4[nH]nc(N)c34)cc2)c1,Potency,[1],inactive
same,Potency,[2],10.5 µM (active)
same,Potency,[3],8.33 µM (active)
O=C(O)c1ccc(-c2c[nH]c3ncc(-c4ccccc4)cc23)cc1C1CCCC1,Potency,[1],inactive
same,Potency,[2],inactive
Nc1ncnc2ccccc12,Potency,[1],inactive
same,Potency,[2],inactive
same,Potency,[3],inactive
C=C1C(=O)OC(CCCCCCCC)C1C(=O)O (centres undefined),Potency,[1],inactive
same,Potency,[2],inactive
same,Potency,[3],inactive
COc1ccc2cc(-c3nc(-c4ccc(S(C)=O)cc4)[nH]c3-c3ccncc3)ccc2c1 (centres undefined),Potency,[1],inactive
same,Potency,[5],3.38 µM (active)
same,Potency,[2],23.5 µM (active) and 20.5 µM (active)
same,Potency,[3],26.3 µM (active) and 20.5 µM (active)
